Data: PubChem BioAssay (EPA / NIEHS)
Calls of active or inactive are those of the source. The calls were made as follows: active = hit-call score of the fitted dose curve at least 0.9, where 1 is the maximum; inactive = score below 0.9.

Assays:
Details in all cases: mRNA level, 48 h; actives raise or lower the signal
[1] = read-out: Cytochrome P450 (CYP1A2), CYP1A2 (gene 1544); assay: LTEA_HepaRG_CYP1A2: Life Technologies and Expression Analysis (LTEA) Assay for Cytochrome P450 (CYP1A2) using HepaRG (AID 2283479);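 as to AC50: TaqMan qRT-PCR transcript level normalized to ACTB GAPDH and POLR2A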
Method in brief: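 Differentiated human HepaRG cells in serum-free induction medium were exposed in duplicate for 48 h to 8-point half-log concentrations up to 100 uM in 0.5% DMSO. CYP1A2 mRNA measured by qRT-PCR, normalized to ACTB, GAPDH, POLR2A; bidirectional fit vs DMSO.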

[2] = read-out: cysteine-aspartic acid protease (CASP8), CASP8 (gene 841); assay: LTEA_HepaRG_CASP8: Life Technologies and Expression Analysis (LTEA) Assay for cysteine-aspartic acid protease (CASP8) using HepaRG (AID 2283480)
Method in brief: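 Concentration-response in duplicate up to 100 uM (half-log steps, 0.5% DMSO) on differentiated HepaRG cultures for 48 h. Expression change of CASP8 mRNA is determined by TaqMan qRT-PCR with housekeeping-gene normalization.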

[3] = read-out: Cytochrome P450 (CYP2B6), CYP2B6 (gene 1555); assay: LTEA_HepaRG_CYP2B6: Life Technologies and Expression Analysis (LTEA) Assay for Cytochrome P450 (CYP2B6) using HepaRG (AID 2283481)
Method in brief: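 Differentiated HepaRG cells, serum-free induction medium, exposed 48 h in duplicate to 8-point half-log concentrations from 100 uM in 0.5% DMSO. CYP2B6 mRNA by qRT-PCR, normalized to ACTB, GAPDH, POLR2A; bidirectional fit versus DMSO.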

[4] = read-out: Cytochrome P450 2C19 (Homo sapiens) (UniProt P33261); assay: LTEA_HepaRG_CYP2C19: Life Technologies and Expression Analysis (LTEA) Assay for CYP2C19 using HepaRG (AID 2283482)
Method in brief: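 Differentiated human HepaRG cells were exposed for 48 h in serum-free induction medium to 8 concentrations (top 100 uM, half-log steps, 0.5% DMSO). CYP2C19 mRNA was measured by qRT-PCR, normalized to ACTB/GAPDH/POLR2A, and fitted bidirectionally against DMSO.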

[5] = read-out: CYP2C8 (gene 1558); assay: LTEA_HepaRG_CYP2C8: Life Technologies and Expression Analysis (LTEA) Assay for CYP2C8 using HepaRG (AID 2283483)
Method in brief: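 This is a transcriptional endpoint in HepaRG cultures: 48 h exposure, highest concentration 100 uM. CYP2C8 mRNA is quantified by TaqMan qRT-PCR.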

[6] = read-out: CYP2C9 (gene 1559); assay: LTEA_HepaRG_CYP2C9: Life Technologies and Expression Analysis (LTEA) Assay for CYP2C9 using HepaRG (AID 2283484)
Method in brief: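 Eight-point concentration-response (highest 100 uM, half-log dilutions) in HepaRG cells for 48 h; CYP2C9 expression by qRT-PCR normalized to ACTB, GAPDH, POLR2A. Bidirectional fit, DMSO baseline.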

[7] = read-out: CYP4A11 (gene 1579); assay: LTEA_HepaRG_CYP4A11: Life Technologies and Expression Analysis (LTEA) Assay for CYP4A11 using HepaRG (AID 2283486)
Method in brief: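 Differentiated HepaRG cells, serum-free induction medium, exposed 48 h in duplicate to 8-point half-log series from 100 uM in 0.5% DMSO. CYP4A11 mRNA measured by qRT-PCR, normalized to ACTB, GAPDH, POLR2A; bidirectional fit versus DMSO.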

[8] = read-out: Cytochrome P450 3A4 (Homo sapiens) (UniProt P08684); assay: LTEA_HepaRG_CYP3A4: Life Technologies and Expression Analysis (LTEA) Assay for CYP3A4 using HepaRG (AID 2283487)
Method in brief: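 Differentiated HepaRG cells in serum-free induction medium exposed in duplicate for 48 h to 8 half-log concentrations up to 100 uM in 0.5% DMSO. CYP3A4 mRNA measured by qRT-PCR normalized to ACTB, GAPDH and POLR2A; bidirectional fit versus DMSO.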

[9] = read-out: CYP2E1 (gene 1571); assay: LTEA_HepaRG_CYP2E1: Life Technologies and Expression Analysis (LTEA) Assay for CYP2E1 using HepaRG (AID 2283485)
Method in brief: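 CYP2E1 transcript measured by Fluidigm qRT-PCR against three housekeeping genes in human HepaRG cells treated 48 h (top 100 uM, half-log steps, 0.5% DMSO vehicle). Gain or loss fitted relative to DMSO baseline.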

[10] = read-out: DNA damage-inducible transcript 3 (DDIT3), DDIT3 (gene 1649); assay: LTEA_HepaRG_DDIT3: Life Technologies and Expression Analysis (LTEA) Assay for DNA damage-inducible transcript 3 (DDIT3) using HepaRG (AID 2283488)
Method in brief: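 DDIT3 transcript was quantified by qRT-PCR with ACTB/GAPDH/POLR2A normalization after 48 h chemical treatment of differentiated HepaRG cells in 0.5% DMSO. Dosing was eight-point, half-log, top 100 uM, duplicate wells. Curves fitted bidirectionally versus DMSO.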

Measured: AC50

Sequence of Cytochrome P450 3A4 (Homo sapiens) (P08684 whole entry, looked up): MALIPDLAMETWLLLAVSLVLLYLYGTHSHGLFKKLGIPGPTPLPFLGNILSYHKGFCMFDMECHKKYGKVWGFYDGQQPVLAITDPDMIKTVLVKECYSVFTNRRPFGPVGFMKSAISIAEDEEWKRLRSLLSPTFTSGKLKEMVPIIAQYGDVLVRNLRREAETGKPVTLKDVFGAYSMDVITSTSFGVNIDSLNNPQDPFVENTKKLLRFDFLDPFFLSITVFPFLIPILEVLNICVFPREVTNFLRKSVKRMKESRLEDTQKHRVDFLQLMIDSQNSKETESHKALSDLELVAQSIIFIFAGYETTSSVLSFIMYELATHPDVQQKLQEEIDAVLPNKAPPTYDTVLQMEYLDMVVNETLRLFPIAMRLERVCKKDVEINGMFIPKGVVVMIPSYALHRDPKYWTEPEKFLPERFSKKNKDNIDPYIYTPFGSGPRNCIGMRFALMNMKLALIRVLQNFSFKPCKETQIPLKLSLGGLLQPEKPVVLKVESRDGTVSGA
Sequence of Cytochrome P450 2C19 (Homo sapiens) (P33261 whole entry, looked up): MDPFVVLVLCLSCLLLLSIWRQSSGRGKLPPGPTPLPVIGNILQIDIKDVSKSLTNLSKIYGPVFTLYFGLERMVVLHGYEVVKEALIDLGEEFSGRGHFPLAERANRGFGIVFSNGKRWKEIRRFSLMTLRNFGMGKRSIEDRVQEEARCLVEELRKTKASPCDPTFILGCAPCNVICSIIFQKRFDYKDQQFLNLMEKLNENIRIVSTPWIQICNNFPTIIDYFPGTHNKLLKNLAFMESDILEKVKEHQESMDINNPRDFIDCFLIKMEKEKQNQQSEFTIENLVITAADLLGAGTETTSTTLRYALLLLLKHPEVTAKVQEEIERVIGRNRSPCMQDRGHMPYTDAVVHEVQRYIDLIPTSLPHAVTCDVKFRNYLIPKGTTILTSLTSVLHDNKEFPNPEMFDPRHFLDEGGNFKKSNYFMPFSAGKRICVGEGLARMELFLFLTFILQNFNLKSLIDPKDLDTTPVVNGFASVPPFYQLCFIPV

CCOP(=S)(Oc1ccc([N+](=O)[O-])cc1)c1ccccc1 (centres undefined)
active: [1] 24.2 µM | [3] 1.05 µM | [4] 6.06 µM | [5] 2.42 µM | [7] 10.8 µM | [8] 4.84 µM
inactive: [2] | [6]

CCOP(=S)(OCC)SCSCC
active: [3] 4.47 µM | [4] 11.2 µM | [8] 13.9 µM
not listed: [9] | [10]
inactive: all other assays above

CCOC(=O)c1ccccc1C(=O)OCC
active: [1] 83 µM
not listed: [9] | [10]
inactive: all other assays above

c1ccc(OP(Oc2ccccc2)Oc2ccccc2)cc1
not listed: [9] | [10]
inactive: all other assays above

CCCN(CCC)c1c([N+](=O)[O-])cc(C(C)C)cc1[N+](=O)[O-]
inactive: [2]
active: [1] 27.3 µM | [3] 9.38 µM | [4] 9.77 µM | [5] 13.2 µM | [6] 12.7 µM | [7] 81.2 µM

Nc1ccc(Cl)cc1
active: [1] 33.4 µM
not listed: [9] | [10]
inactive: all other assays above

CCN(CC)c1ccccc1
active: [1] 39 µM
not listed: [9] | [10]
inactive: all other assays above

CCCCc1ccccc1
active: [1] 50 µM
not listed: [9] | [10]
inactive: all other assays above

c1ccc2c(c1)Nc1ccccc1S2
active: [1] 82.8 µM | [3] 36.6 µM | [4] 50 µM
not listed: [9] | [10]
inactive: all other assays above

Cc1cccc(N)c1
active: [1] 50.2 µM
not listed: [9] | [10]
inactive: all other assays above

ClC1=C(Cl)C2(Cl)C3C(Cl)C(Cl)CC3C1(Cl)C2(Cl)Cl (centres undefined)
inactive: [1] | [2] | [6]
active: [3] 0.994 µM | [4] 2.42 µM | [5] 2.17 µM | [7] 24.6 µM | [8] 4.39 µM

CCCCCCCc1ccc(O)cc1
not listed: [9] | [10]
inactive: all other assays above

CC(C)(C)OOC(C)(C)C
inactive: all assays above

CN(C)C(=O)Cl
not listed: [9] | [10]
inactive: all other assays above

CCOc1ccc(C(C)(C)COCc2cccc(Oc3ccccc3)c2)cc1
inactive: [2] | [6]
active: [1] 28 µM | [3] 0.63 µM | [4] 4.25 µM | [5] 3.05 µM | [7] 61.5 µM | [8] 4.91 µM

[N-]=[N+]=[N-]
inactive: [1] | [2] | [4] | [8]
active: [3] 88.3 µM | [5] 79.9 µM | [6] 78.6 µM | [7] 70.6 µM

COCCOCCO
inactive: [1] | [2] | [5] | [6] | [7]
active: [3] 1.15 µM | [4] 2.31 µM

ClC(Cl)c1ccccc1
active: [3] 22.8 µM
not listed: [9] | [10]
inactive: all other assays above

Cc1ccc(N)cc1N
active: [1] 21.5 µM | [3] 5 µM
not listed: [9] | [10]
inactive: all other assays above

O=C(O)C(Cl)Cl
not listed: [9] | [10]
inactive: all other assays above

CCOS(=O)(=O)OCC
not listed: [9] | [10]
inactive: all other assays above

CSC(C)(C)C=NO
not listed: [9] | [10]
inactive: all other assays above

O=C(O)C1C(C(=O)O)C2(Cl)C(Cl)=C(Cl)C1(Cl)C2(Cl)Cl (centres undefined)
not listed: [9] | [10]
inactive: all other assays above

O=P(Oc1ccccc1)(Oc1ccccc1)Oc1ccccc1
active: [1] 27.4 µM | [3] 1.23 µM | [4] 2.95 µM | [5] 12.4 µM | [8] 3.44 µM
inactive: [2] | [6]

CCNc1nc(Cl)nc(NC(C)(C)C)n1
inactive: [2] | [6]
active: [1] 32.1 µM | [3] 1.01 µM | [4] 2.46 µM | [5] 2.37 µM | [7] 9.92 µM | [8] 2.11 µM

O=P1(N(CCCl)CCCl)NCCCO1 (centres undefined)
active: [3] 50 µM
not listed: [9] | [10]
inactive: all other assays above

CCC1(c2ccccc2)C(=O)N=C(O)NC1=O (centres undefined)
active: [3] 34.7 µM | [4] 63.6 µM | [5] 50 µM | [8] 50 µM
inactive: [1] | [2] | [6]

CC(Cc1ccc(OCC(=O)O)cc1)NCC(O)c1csc(C(F)(F)F)n1 (centres undefined)
active: [1] 0.0181 µM
not listed: [9] | [10]
inactive: all other assays above

Nc1ccc2ccccc2c1
active: [1] 33.1 µM | [3] 13 µM | [4] 26.7 µM
not listed: [9]
inactive: all other assays above

O=[N+]([O-])c1ccc(Cl)c(Cl)c1
active: [1] 1.36 µM
not listed: [9] | [10]
inactive: all other assays above

c1cc2c3c(cccc3c1)CC2
active: [3] 50 µM
not listed: [9] | [10]
inactive: all other assays above

Nc1cc2c3c(c1)C(c1ccccc1)=N[C@@H](NC(=O)c1cccnc1)C(=O)N3CC2
active: [1] 50 µM | [3] 3.51 µM | [4] 9.8 µM | [7] 50 µM | [8] 7.78 µM
inactive: [2] | [5] | [6]

c1nc[nH]n1
active: [1] 0.109 µM
not listed: [9] | [10]
inactive: all other assays above

ClC(Cl)(Cl)c1ccccc1
not listed: [9] | [10]
inactive: all other assays above

CC(C)(C)c1ccc(O)cc1
inactive: [2]

CC(Cl)(Cl)C(=O)O
not listed: [9] | [10]
inactive: all other assays above

CCCCN(CCCC)N=O
not listed: [9] | [10]
inactive: all other assays above

CCC(C)(C)c1ccc(O)cc1
not listed: [9] | [10]
inactive: all other assays above

OCC1CO1 (centres undefined)
not listed: [9] | [10]
inactive: all other assays above

Cc1ccc(O)cc1C
inactive: [2]

CCCCN(CCCC)SN(C)C(=O)Oc1cccc2c1OC(C)(C)C2
active: [3] 6.66 µM | [4] 16.7 µM | [8] 8.27 µM
not listed: [9] | [10]
inactive: all other assays above

Cc1ccc([N+](=O)[O-])cc1C
not listed: [9] | [10]
inactive: all other assays above

O=[N+]([O-])c1ccccc1
not listed: [9] | [10]
inactive: all other assays above
